# Results published in PubChem BioAssay (NCATS).
# “And” between values parts separate entries of the source, which are not always exact repeats. Equal entries are not always repeated. A number with no mark means an inactive call. Calls come from the whole dose curve.
# Biological target: Glucocorticoid receptor (Homo sapiens) (UniProt P04150)
# Experiment: GR-EFC Redistribution (AID 451)
# Details: CHO-K1 GR-EFC translocation, beta-gal luminescence, 2 h
# In short: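 CHO-K1 cells stably expressing nuclear-localized β-gal enzyme acceptor and GR fused C-terminally to the enzyme donor fragment; ligand-driven nuclear translocation restores β-gal by complementation. Compounds titrated up to 46 uM final, 2 h at 37 °C; luminescence read.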
# Potency is the fitted concentration of half-maximal effect.
# Sequence of Glucocorticoid receptor (Homo sapiens) (P04150 whole entry, looked up): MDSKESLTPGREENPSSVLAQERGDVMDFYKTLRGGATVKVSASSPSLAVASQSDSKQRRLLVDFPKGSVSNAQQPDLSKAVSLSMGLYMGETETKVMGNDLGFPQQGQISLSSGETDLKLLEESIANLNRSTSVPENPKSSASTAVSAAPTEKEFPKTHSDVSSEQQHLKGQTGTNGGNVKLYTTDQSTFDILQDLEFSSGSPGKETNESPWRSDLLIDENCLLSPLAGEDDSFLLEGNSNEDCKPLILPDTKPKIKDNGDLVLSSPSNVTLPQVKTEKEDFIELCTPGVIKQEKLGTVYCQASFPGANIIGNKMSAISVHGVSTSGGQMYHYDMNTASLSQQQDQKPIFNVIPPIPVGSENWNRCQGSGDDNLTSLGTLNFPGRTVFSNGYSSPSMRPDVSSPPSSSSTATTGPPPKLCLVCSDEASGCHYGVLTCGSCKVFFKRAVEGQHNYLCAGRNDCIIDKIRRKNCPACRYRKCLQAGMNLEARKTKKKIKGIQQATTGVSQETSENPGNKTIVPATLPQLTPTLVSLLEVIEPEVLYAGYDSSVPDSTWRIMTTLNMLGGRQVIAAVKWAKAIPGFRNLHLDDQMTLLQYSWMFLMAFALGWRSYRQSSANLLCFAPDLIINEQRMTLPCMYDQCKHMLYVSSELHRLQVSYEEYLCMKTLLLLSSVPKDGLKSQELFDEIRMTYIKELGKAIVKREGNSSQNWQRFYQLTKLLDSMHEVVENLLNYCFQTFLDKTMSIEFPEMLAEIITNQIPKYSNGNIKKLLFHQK
row,SMILES,Potency
1,CN1CCCC[C@@H]1CCN1c2ccccc2Sc2ccc(S(C)=O)cc21 (stereo not given in full),> 20.6 µM and > 9.22 µM
2,CN(Cc1ccco1)c1ccnc(-c2cccc(NS(C)(=O)=O)c2)n1,> 46 µM
3,Cc1cccc(CNc2ncncc2-c2ccccc2C(F)(F)F)c1,> 46 µM
4,COc1ccccc1-c1ccc2ncnc(N(C)C)c2c1,> 46 µM
5,COc1cccc(Nc2ncc3nc(C)c(=O)n(CCC#N)c3n2)c1,> 46 µM
6,Cn1cccc1C(=O)N1CCC2(CC1)CN(Cc1cc(C(F)(F)F)cc(C(F)(F)F)c1)C2,> 46 µM
7,COc1ccc2[nH]cc(CCNc3ncnc4ccc(-c5ccc(C(=O)N(C)C)cc5)cc34)c2c1,> 46 µM
8,CN(C)Cc1ccccc1-c1ccc2ncnc(NCc3ccccc3)c2c1,> 46 µM
9,Cc1cccc(CNc2cc(-c3ccc(C(=O)N(C)C)cc3)ncn2)c1,> 46 µM
10,COc1ccc2[nH]cc(CCNc3cc(-c4ccoc4)ncn3)c2c1,> 46 µM
11,Cc1cccc(CNc2ccnc(-c3ccc(C(=O)N(C)C)cc3)n2)c1,> 46 µM
12,CN(C)Cc1ccccc1-c1nc(N(C)Cc2ccco2)c2ccccc2n1,> 46 µM
13,Cc1cccc(CNc2nc(-c3ccoc3)nc3ccccc23)c1,> 46 µM
14,CNc1nc(-c2ccccc2OC)nc2ccccc12,> 46 µM
15,COc1ccccc1-c1cncnc1NCc1cccc(C)c1,> 46 µM
16,CC(=O)N1CCC2(CC1)CCN(c1ccncc1)CC2,> 46 µM
17,Cc1nc2cnc(N(C)C)nc2n(Cc2cccs2)c1=O,> 46 µM
18,c1ccc2c(Nc3ccncc3)nc(-c3ccoc3)nc2c1,> 46 µM

row,SMILES,Potency
1,COCC(=O)N1CCC2(CCN(Cc3ccncc3)CC2)CC1,> 46 µM
2,CS(=O)(=O)Nc1cccc(-c2nc(N3CCOCC3)c3ccccc3n2)c1,> 46 µM
3,Cc1cccc(CNc2nc(-c3cccc(NS(C)(=O)=O)c3)nc3ccccc23)c1,> 46 µM
4,CNc1ncnc2ccc(-c3ccccc3OC)cc12,> 46 µM
5,N#CCCn1c(=O)cnc2cnc(N3CCNCC3)nc21,> 46 µM
6,CC(C)NC(=O)N1CCC2(CC1)CCN(C(=O)c1cnccn1)CC2,> 46 µM
7,COc1ccc2[nH]cc(CCNc3ncnc4ccc(-c5ccccc5CN(C)C)cc34)c2c1,> 46 µM
8,COCCNc1nc(-c2cccc(OC)c2)nc2ccccc12,> 46 µM
9,CN(C)c1ccc(-c2cc(NCc3cccnc3)ncn2)cc1,> 46 µM
10,COc1ccc2[nH]cc(CCNc3ncncc3-c3ccccc3CN(C)C)c2c1,> 46 µM
11,Cc1ccccc1-c1nc(-n2ccnc2)c2ccccc2n1,> 46 µM
12,COc1ccccc1CNc1ccnc(-c2ccccc2C(F)(F)F)n1,> 46 µM
13,COc1ccccc1-c1nc(NCc2cnc(C)cn2)c2ccccc2n1,> 46 µM
14,COc1ncc2nc(-c3ccc(Cl)cc3)c(=O)n(-c3ccccc3)c2n1,> 46 µM
15,COCCNc1ncnc2ccc(-c3ccccc3CN(C)C)cc12,> 46 µM
16,COc1ccc(C(=O)N2CCC3(CCN(C(=O)Nc4cccc(F)c4)CC3)CC2)cc1,> 46 µM
17,Cc1cccc(CNc2ccnc(-c3ccccc3CN(C)C)n2)c1,> 46 µM
